Source: PubChem BioAssay (National Center for Advancing Translational Sciences (NCATS))
In the library only some 2.2% were active in any assay of this set; here they are far more common.
Abeta yeast res – A-beta toxicity reversal in yeast; yeast expressing A-beta42, growth rescue, OD600, 48 h; response scale: 0% DMSO, 100% iron-clioquinol control; Potency, µM (titrated, usually from 46.1 µM), most hits filed as activators; 0.063% of 410,000 active; also: nearly all actives have a fitted effect of over 55% in size
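Growth rescue measured by 600 nm absorbance after 48 h yeast culture at 30 C with compound. Values normalized between DMSO and an equimolar ferric chloride plus clioquinol control.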
Mito fusion act – blocks mitochondrial division or promotes mitochondrial fusion. Potency, µM (doses to about 46.1 µM), for inactives: top-dose growth rescue (activation), hits mostly activators. 0.23% of 320,000 active. AID 485298. S. cerevisiae fusion-defective mutant growth rescue, CellTiterGlo 48 h; also: % of control where 0% means no effect; nearly all actives have a fitted effect of over 45% in size
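S. cerevisiae fusion-defective temperature-sensitive mutants (e.g. fzo1-1, mgm1-5) grown 48 h at 37C in YPEG (ethanol/glycerol non-fermentable) medium with 23 nl compound per well; growth rescue read as CellTiterGlo luminescence.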
TDP-43 yeast inh – rescues yeast growth from TDP-43 toxicity. Potency, µM (series often up to 46.1 µM), inactives show at the top dose growth rescue (activation), usual class: activators. TDP-43 expressing yeast growth rescue, BacTiter-Glo, 24 h. AID 652104. 1.8% of 410,000 active; also: % of control where 0% means no effect; nearly all actives have a fitted effect of over 50% in size
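In this qHTS, compounds that restore growth of yeast expressing TDP-43 appear as activators. Cells (OD600=0.02, galactose medium, raffinose-pregrown) are incubated with compound 24 hr at 30 deg C and growth is quantified by BacTiter-Glo.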
FUS yeast rescue – suppressors of FUS proteinopathy in yeast; S. cerevisiae FUS-expressing, growth rescue, OD600, 24 h; Potency, µM (top dose mostly 76.6 µM), actives largely listed as activators; 0.24% of 390,000 active; AID 1347120;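 also: plate controls were DMSO vehicle for no effect and reference control for full effect; nearly all actives have a fitted effect of over 55% in size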
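FUS-expressing yeast, raffinose-pregrown, induced in 2% galactose minimal medium at OD 0.005; compounds in a dilution series, 24hr at 30C. Growth restoration read as absorbance at 600 nm. CP55940 positive control, DMSO negative.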
aSyn rescue – rescues yeast growth from alpha-synuclein toxicity; 0.14% of 370,000 active; Yeast expressing alpha-synuclein, growth rescue, BacTiter-Glo, 24 h; Potency, µM (top dose mostly 46.1 µM), for the others: at the highest dose growth rescue (activation), most hits filed as activators; also: % of control where 0% means no effect; nearly all actives have a fitted effect of over 65% in size
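Galactose-induced alpha-syn yeast (OD600=0.02, raffinose-pregrown) + pinned cpd, 24 hr, 30 deg C; growth by BacTiter-Glo luminescence. Growth restoration scores as activation.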
* marks the source's active call; other numbers are inactive results; i = inactive; ? = inconclusive; / = no result shown; ! = not active in a repeat; [ ] = remark or other dose. Calls follow the shape of the dose curve; as a rule, active = well fitted curve in the direction sought with a large enough effect; inconclusive = small, poorly fitted or top-dose-only effect, or another doubt; inactive = no such curve, though single readings can be large; an effect the other way counts as inactive or inconclusive. Potency is read from the fitted curve at half-maximal effect.

SMILES | Abeta yeast res | Mito fusion act | TDP-43 yeast inh | FUS yeast rescue | aSyn rescue
COC(=O)CCS(=O)(=O)c1nc(-c2ccccc2)cc(C(F)(F)F)n1 | i | -9.5% | ? | i | -0.8%
Cc1ccc2nc(-c3cccc(N)c3)oc2c1 | i | 1.6% | -11.5% | i | -23.8%
O=C1C=C(c2cc(F)ccc2F)C[C@@H](c2ccc(Cl)cc2)C1 | i | ? | 20µM* | i | 12.8%
COc1ccc(NC(=O)c2sc3nc(N4CCCC4)c4c(c3c2N)CC(C)(C)OC4)cc1 | i | 12.6µM* | ? | i | -1.4%
CCN1CCCCC(NC(=O)c2ccc(F)c(F)c2)C1=O (stereo unspecified) | / | / | / | i | /
CSc1nc(S(=O)(=O)c2ccc(C)cc2)c(Cl)s1 | i | 0.0% | 12.6µM* | i | 1.2%
Nc1c(C(=O)N2CCN(c3ccccc3)CC2)nnn1Cc1ccc(Cl)cc1 | / | / | / | i | /
Cc1ccc(-c2cccc3[nH]cc(C)c23)s1 | / | / | / | i | /
CC(C)Cn1c(=O)c2sccc2n2c(CCCC(=O)Nc3ccc(Cl)cc3)nnc12 | i | / | 6.3% | i | /
O=c1c2ccccc2nc(/C=C/c2ccc(Br)cc2)n1CCO | i | / | 4.8% | i | -10.4%
CCCOc1ccc(C(=O)NNC(=S)NC(=O)c2ccco2)cc1 | i | -25.7% | 6.31µM* | i | -28.0%
Cc1cc(Cl)n2c(nc3ccccc32)c1C#N | i | -2.5% | 3.16µM* | i | -70.7%
O=c1cc(O)c2c([nH]1)CCC2 | / | / | / | / | -10.8%
CCOc1ccc(S(=O)(=O)NCC(c2cccs2)S(=O)(=O)c2ccc(C)cc2)cc1 (stereo unspecified) | i | / | 2.82µM* | i | /
COC(=O)c1ccc(/C=C(\C#N)C(=O)NC(C)c2ccccc2)cc1 (stereo unspecified) | i | -4.2% | 12.6µM* | i | ?
C[C@H]1[C@@H](NC(=O)c2ccc(O)cc2)CC[C@@]23CCCN2C(=O)CCC[C@@H]13 | / | / | / | i | /
N[C@H](C(=O)N1CCC[C@@H]1C(=O)N1CCC2CCN(S(=O)(=O)c3ccccc3)CC21)c1ccccc1 (stereo partly specified) | / | / | / | i | /
CCOC(=O)c1cc(-c2ccc(OC)cc2)n(CCC(=O)NCCc2ccccc2)c1C | i | / | 31.6µM* | ? | /
O=C(CSCc1ccccc1)Nc1cccc(F)c1 | i | 5.3% | 6.31µM* | i | 3.3%
Cc1ccc(C(C)C)c(OCC(=O)Nc2cccc(NC(=O)c3ccco3)c2)c1 | i | / | 20µM* | i | /
O=C1C2C=CC=CC2=NC(=S)N1CCN1CCC(=C(c2ccc(F)cc2)c2ccc(F)cc2)CC1 (stereo unspecified) | / | 5.8µM* | / | / | -14.2%
O=C(NCCc1ccccc1)c1ccc(-c2ccc(F)cc2)o1 | i | -2.4% | 20µM* | i | 0.4%
Cc1nc2nncn2c(NCc2ccc(Cl)cc2)c1C | i | / | 0.0% | i | /
O=C(NC(=S)NNC(=O)c1ccco1)c1ccc(Br)cc1 | i | -35.0% | 3.55µM* | i | ?
CCOc1ccc(NC(=O)C2CCCN(c3nn4cc(-c5ccc(OC)cc5)nc4s3)C2)cc1 (stereo unspecified) | i | / | 12.4% | i | /
SMILES | Abeta yeast res | Mito fusion act | TDP-43 yeast inh | FUS yeast rescue | aSyn rescue
O=S1(=O)c2ccccc2N(Cc2ccccc2Cl)c2ccccc21 | i | / | 6.31µM* | i | /
COc1ccc(C)cc1NC(=O)N1CCN(S(=O)(=O)c2ccc3c(ccn3C)c2)CC1 | i | / | 5.9% | ? | 2.6%
O=C(COC(=O)CCCN1C(=O)c2ccccc2C1=O)Nc1cc(Cl)cc(Cl)c1 | i | -1.6% | 15.2% | i | 14.1%
Cc1cccc(C(=O)N2CCC(=O)N(C(COCc3ccc(Cl)cc3)Cc3ccccc3)CC2)c1 (stereo unspecified) | i | ? | 35.5µM* | ? | ?
COc1ccc(-c2nc3ccccc3o2)cc1NC(=O)COc1ccc(C)cc1 | / | / | / | / | 4.0%
Cc1cnc(CNc2nc3cc(-c4ccccc4C)sc3c(=O)n2C)cn1 | i | / | 35.5µM* | i | 9.2%
COC(=O)NC1c2ccccc2Oc2ccc(C)cc21 (stereo unspecified) | i | 4.4% | 12.6µM* | i | 2.9%
O=C(NNc1ccccc1F)c1ccccc1 | i | -3.2% | -17.0%[1.82 µM] | i | 8.5%
CSc1cccc(NC(=O)c2c(Cl)cnn2C)c1 | i | 2.1% | ? | i | 1.6%
N/C(=N\OC(=O)Cc1ccc(-c2ccccc2)cc1)c1ccccn1 | i | 17.7% | 12.6µM* | i | -0.7%
Cc1cccc(C)c1OCC(=O)Nc1cccc(NC(=O)c2ccco2)c1 | i | ? | 25.1µM* | i | 3.7%
O=C(O)/C=C/C(=O)Nc1ccc2c(c1)C(=O)c1ccccc1C2=O | ? | 6.4% | ? | i | 22.4µM*
COc1ccc(S(=O)(=O)Nc2ccc3c(c2)N(C(C)=O)CCC3)cc1F | i | / | 0.0% | i | /
COc1ccccc1CCNC(=O)c1ccc(Br)s1 | i | 3.0% | 14.1µM* | i | 11.7%
O=C(NC1CCCC1)c1cc2c(ccc3ccccc32)o1 | i | -3.8% | 11.2% | / | -2.6%
Clc1ccc(Cn2c(/C=C/c3ccco3)nc3ccccc32)cc1 | i | ? | -3.3% | i | 4.9%
Cc1cc2c(cc1S(=O)(=O)NCc1ccc(F)cc1)OCCN2C | i | / | 15.9% | i | /
CCc1ccc(Nc2nc(N)nc(CSc3nc4ccccc4s3)n2)cc1 | ? | -13.3% | 25.1µM*! | i | 0.9%
CCOC(=O)CS(=O)(=O)c1nc(-c2ccccc2)cc(C(F)(F)F)n1 | i | -9.4% | 22.4µM* | i | -14.7%
Cc1occc1C(=O)Nc1cccc(Cl)c1Cl | i | -2.1% | 11.2µM* | i | -6.2%
CC(C)CCNS(=O)(=O)c1ccc(N2CCCCS2(=O)=O)cc1 | i | / | 15.7%[9.22 µM] | i | /
Cc1ccccc1NCc1cccn1-c1nnc(N2CCOCC2)s1 | i | / | -1.9% | i | 12.6µM*
NC(=S)N/N=C/c1ccc(-c2ccccc2)o1 | ? | 0.5% | 11.2µM* | i | 10.2%
